AC50 and activity, negative = inhibition data for 92 compounds are collected here from PubChem BioAssay AID1851 (National Center for Advancing Translational Sciences (NCATS), 2009).

Hit rate of the full screen: of about 16,000 compounds, about 5,800 (36%) were called active. Another 23% or so got no clear call; they are omitted. The call rests on the fitted dose curve; in most records, active means well fitted curve in the direction sought with a large enough effect; inconclusive means small, poorly fitted or top-dose-only effect, or effect the other way; inactive means no such curve, though single readings can be large or run the other way. Some of the results follow.

One may read the AC50 as the midpoint of the concentration-response curve, whichever way the signal moves.
On the % scale 0 is the no-effect control and ±100 the full control effect.

Cytochrome P450 2C19 (Homo sapiens), sequence (P33261 whole entry, looked up): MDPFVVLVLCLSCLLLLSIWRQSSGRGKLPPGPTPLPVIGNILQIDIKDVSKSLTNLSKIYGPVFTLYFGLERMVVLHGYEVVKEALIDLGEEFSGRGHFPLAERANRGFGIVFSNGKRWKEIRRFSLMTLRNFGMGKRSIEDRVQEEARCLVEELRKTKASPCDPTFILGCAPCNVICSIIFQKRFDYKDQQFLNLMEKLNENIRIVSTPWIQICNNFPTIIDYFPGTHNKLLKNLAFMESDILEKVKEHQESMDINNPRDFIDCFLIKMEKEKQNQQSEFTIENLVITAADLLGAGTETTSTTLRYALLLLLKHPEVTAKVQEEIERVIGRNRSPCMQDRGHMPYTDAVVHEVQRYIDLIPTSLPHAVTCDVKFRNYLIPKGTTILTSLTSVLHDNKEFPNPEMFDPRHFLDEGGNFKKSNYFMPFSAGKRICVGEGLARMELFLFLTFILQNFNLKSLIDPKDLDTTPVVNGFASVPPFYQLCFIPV

The assay addresses Cytochrome P450 2C19 (Homo sapiens) (UniProt P33261). Put plainly: Cytochrome panel assay with activity outcomes. The following applies: recombinant CYP, pro-luciferin dealkylation, luminescence, p450-cyp2c19; series mostly up to 57.1 µM.
With `Brc1cc2c(cc1/C=N/Nc1nc(N3CCCC3)nc(N3CCOCC3)n1)OCO2`, the half-maximal activity concentration (AC50) is 7.94 µM (active).

Turning to `CCNC(=O)C/C(C)=N/NC(=O)C12CC3CC(CC(C3)C1)C2`, the AC50 result was “inactive”.

Turning to `CCON=C1C(C)(C)C(C)(C)C(C)(C)C1(C)C`, the activity, negative = inhibition is -8.06% [at 11.4 µM] (inactive). Take `NS(=O)(=O)c1ccc(N=Nc2ccc(O)c(C(=O)O)c2)cc1`: the activity, negative = inhibition was 5.09% [at 11.4 µM] (inactive).

On to `CCCCN(C)Cc1c(C)[nH]c2ccc(Cl)cc2c1=O`, for which the AC50 entry is “inactive”. Same read-out and setting: as for `CC(C)(C)c1nnc(NC(=O)c2cc(-c3ccccc3)nc3ccccc23)s1`, the figure is 5.01 µM (active); as for `Cc1ccc(-n2c(O)cnc2Nc2nc(C)cc(C)n2)cc1`, “inactive”.

Take `O=C(Nc1ccn(Cc2ccccc2F)n1)c1ccc(COc2cc(Cl)ccc2Cl)o1`: the concentration at half-maximal activity (AC50) is 0.708 µM (active).

Regarding `CC(=O)Nc1ccc([N+](=O)[O-])cn1`, the AC50 entry is “inactive”.

Regarding `CN(CCc1ccccn1)c1ccc2c(c1)Cc1ccccc1-2`, the AC50 is 0.794 µM (active). For `O=C(O)CCCCCn1c(SCC(=O)N2CCCC2)nc2ccsc2c1=O`, the AC50 result is “inactive”. On the same count and under the same terms, as for `CON/C=C(\C=Nc1ccccc1)c1ncc(C(F)(F)F)cc1Cl`, the figure is 3.55 µM (active); as for `COc1ccc(-n2c(=S)[nH]c3cc(C(=O)NCCCN4CCCC4=O)ccc3c2=O)cc1`, 39.8 µM (active); as for `CCCN=C(N)NCCC[C@H](N)C(=O)O`, 2 µM (active). Same read-out and setting: next, `O=C(c1ccco1)N1CCC2(CCN(Cc3ccncc3)CC2)CC1`: “inactive”; `NC(N)=NC(=O)c1nc(Cl)c(N2CCCCCC2)nc1N`: 5.01 µM (active); `Cc1ccc(C(=O)O/N=C/c2c(Cl)n(C)c3ccccc23)cc1`: “inactive”. For the compound `O=S(=O)(O)c1ccc(N=Nc2ccccc2)cc1`, the activity, negative = inhibition was 6.93% [at 11.4 µM] (inactive). As for `O=[N+]([O-])c1ccc(Cl)c(-c2ccc(/C=N/c3c(-c4ccco4)nc4ccccn34)o2)c1`, the AC50 result is “inactive”. On the same count and under the same terms, as for `CCOC(=O)C1=C(C)N=C2c3ccccc3C(=O)C2C1c1ccc(Cl)cc1` (configuration not stated), the figure is 0.631 µM (active); as for `Cn1c(=O)cc(OCCCC(=O)N2CCN(c3ccccc3)CC2)c2ccccc21`, 1.26 µM (active). As to `Cc1c(N(C)C)c(=O)n(-c2ccccc2)n1C`, the AC50 entry was “inactive”. On to `c1ccc(Nc2nc(-c3ccc4c(c3)OCO4)nc3ccccc23)cc1`, for which the AC50 was 3.16 µM (active). Still for that read-out and setting: as for `COc1ccc(-c2ccc(N)[n+](CCCC(=O)O)n2)cc1`, the entry is “inactive”; as for `Cc1ccc2nc(SCC(=O)NCc3cccs3)c(C#N)cc2c1`, “inactive”; as for `COc1cccc(-c2ccc3ncnc(NCc4cccs4)c3c2)c1`, 10 µM (active). As to `O=c1cc(-c2ccccc2)[nH]n1-c1ccc([N+](=O)[O-])cc1`, the half-maximal activity concentration (AC50) was 8.91 µM (active). The same measure, in the same setting: as for `O=C(NCCCc1ccccc1)c1cccs1`, the figure is 2.51 µM (active); as for `Cc1ccc(NC(=O)NCCCc2ccccc2)cc1`, 2.51 µM (active); as for `Cc1cc(C)cc(Oc2nn[nH]n2)c1`, “inactive”. Still for that read-out and setting: next, `Cc1nc(NC(=O)c2ccccc2)sc1-c1csc(Nc2ccc(Cl)cc2)n1`: 0.316 µM (active); `CCCn1c(N)[n+](CC(=O)c2ccco2)c2ccccc21`: “inactive”; `CCCOc1ccc(N2C(=O)CC(S/C(N)=N/N=C(\C)c3cccs3)C2=O)cc1` (configuration not stated): 6.31 µM (active). On to `COc1cccc(-c2nccc(NCc3cnc(C)cn3)n2)c1`, for which the AC50 entry is “inactive”. The same measure, in the same setting: as for `CCOc1ncccc1C(=O)OCC(=O)Nc1cc(C)ccc1C`, the figure is 5.01 µM (active); as for `O=C(N[C@@H](c1ccccc1)[C@@H]1C[C@H]1C(=O)NCc1ccccn1)OCc1ccccc1`, 7.94 µM (active). In the case of `COc1cccc(NC(=S)N(CCc2nc3cc(C)c(C)cc3[nH]2)Cc2cccnc2)c1`, the concentration at half-maximal activity (AC50) was 3.98 µM (active). Turning to `C[N+]1(CC(=O)OCCCc2ccccc2)CCOCC1`, the AC50 entry was “inactive”. Take `CO[C@H]1COC(=O)C/C=C\[C@@H](C)COC(=O)[C@@H](C)NC(=O)C/C=C\[C@@H]1C`: the activity, negative = inhibition was 16.7% [at 11.4 µM] (inactive). Take `CC(NC(=O)Cn1cnc([N+](=O)[O-])n1)c1ccccc1` (configuration not stated): the AC50 is 39.8 µM (active).

On to `CC1CCCC(C)N1C(=O)C1CC(c2ccc(F)cc2)=NO1` (configuration not stated), for which the concentration at half-maximal activity (AC50) was 17.8 µM (active). In the case of `OC[C@@H]1O[C@@H](n2cnc3c(SCc4ccccc4)ncnc32)[C@@H](O)[C@H]1O`, the activity, negative = inhibition was 1.35% [at 11.4 µM] (inactive). `N=c1sc2ccccc2n1CCS` (tested in a mixture with another compound): the concentration at half-maximal activity (AC50) is 1.58 µM (active).

For the compound `CCOc1ccc(C2=[N+]([O-])C(C)(C)N(O)C2(C)C)cc1`, the AC50 result was “inactive”. `CCNc1ncc2nc(-c3ccc(OC)cc3)c(=O)n(Cc3ccc(F)cc3)c2n1`: the AC50 result is “inactive”. As for `c1ccc2cc(C3=NCCN3)ncc2c1`, the AC50 entry is “inactive”. With `CCCCNc1ccc(C(=O)OCCOCCOCCOCCOCCOCCOCCOCCOCCOC)cc1`, the AC50 entry is “inactive”. On to `CN1CCN(C2=Nc3ccccc3Oc3ccc(Cl)cc32)CC1`, for which the AC50 result was “inactive”.

Regarding `COc1ccc(C(=O)N2CCC[C@@]3(CCN(Cc4cc(C(F)(F)F)cc(C(F)(F)F)c4)C3)C2)cc1`, the AC50 entry is “inactive”. Same read-out and setting: next, `O=C1N/C(=C\c2ccc(N3CCOCC3)c(F)c2)C(=O)N1Cc1ccccc1`: 14.1 µM (active); `COc1ccc2[nH]cc(CCNc3ccnc(-c4ccccc4C)n3)c2c1`: 2.51 µM (active); `CCc1cc2c(c(CC)n1)CCC(=O)N2Cc1ccc(-c2ccccc2-c2nn[nH]n2)cc1`: 5.01 µM (active). Turning to `COc1cc2c(cc1OC)-c1cc3ccc(OC)c(OC)c3c[n+]1CC2`, the activity, negative = inhibition is 6.43% [at 25.6 µM] (inactive). Take `CC(=O)OC[C@H]1O[C@@H](ON=C(C)C)[C@H](OC(C)=O)[C@@H](OC(C)=O)[C@H]1OC(C)=O`: the activity, negative = inhibition was 32.2% [at 11.4 µM] (inactive). `Cc1cccc(C(=O)NC(=S)N2CCN(C)CC2)c1`: the AC50 result is “inactive”. The same measure, in the same setting: as for `CS(=O)(=O)N1CCC2(CC1)CN(Cc1nccs1)C2`, the entry is “inactive”; as for `Cn1c(=O)n(C)c2cc(/C=N/n3cnnc3)ccc21`, 17.8 µM (active). On the same count and under the same terms, next, `CO[C@]1(NC(=O)CSCC#N)C(=O)N2C(C(=O)O)=C(CSc3nnnn3C)CS[C@H]21`: “inactive”.

For `C[C@@H]1c2cccc(O)c2C(O)=C2C(=O)[C@@]3(O)C(O)=C(C(N)=O)C(=O)[C@@H](N(C)C)[C@@H]3[C@@H](O)[C@@H]21`, the AC50 entry is “inactive”. With `O=C(CCCn1c(=S)[nH]c2ccc(Br)cc2c1=O)N1CCN(c2ccccn2)CC1`, the AC50 was 2.51 µM (active). Same read-out and setting: as for `COC(=O)[C@@H]1C[C@H]1[C@@H](NC(=O)c1cc(C)on1)c1ccccc1`, the figure is 15.8 µM (active); as for `CN(C)S(=O)(=O)c1ccc(C(=O)Nc2ccc(CN3CCCC3)cc2)cc1`, “inactive”. On to `CC(C)CCn1c(Oc2ccccc2Cl)nc2c1c(=O)n(C)c(=O)n2C`, for which the AC50 is 15.8 µM (active).

Take `COC(=O)N1CCC[C@@]2(CCN(C(=O)Nc3cccc(C#N)c3)C2)C1`: the AC50 entry is “inactive”. `CC(C)CC(=O)N[C@H](C(=O)N[C@H](C(=O)N[C@@H](CC(C)C)[C@H](O)CC(=O)N[C@@H](C)C(=O)N[C@@H](CC(C)C)[C@H](O)CC(=O)O)C(C)C)C(C)C`: the activity, negative = inhibition was -5.61% [at 25.6 µM] (inactive).

As to `CCOc1cc(/C=C2/C(=O)N(c3ccccc3)N=C2C)ccc1OC(=O)c1ccco1`, the concentration at half-maximal activity (AC50) is 14.1 µM (active).

`CCNc1ncc2ncc(=O)n(C3CC3)c2n1`: the AC50 entry is “inactive”.

For `O=C(O)[C@H](CCc1ccccn1)c1ccccc1`, the activity, negative = inhibition was 9.85% [at 11.4 µM] (inactive).

For `COc1ccc(-c2cc(CNC(C)=O)on2)cc1`, the AC50 result is “inactive”. Consider `COC(=O)N1CCC2(CCCN(C(=O)Nc3ccc(OC)cc3)C2)CC1`, for which the AC50 entry is “inactive”.

Turning to `NCCSCCC(=O)O`, the activity, negative = inhibition is 13.2% [at 11.4 µM] (inactive).

For the compound `CC(=O)c1ccc(N2CCC(c3cc(-c4ccc(Cl)cc4)n[nH]3)CC2)c([N+](=O)[O-])c1`, the AC50 was 0.501 µM (active).

Consider `CCNc1ncc2nc(-c3cc(F)cc(F)c3)c(=O)n(Cc3cccs3)c2n1`, for which the AC50 entry was “inactive”. Consider `CCN(CC)c1ccc(SS(=O)(=O)O)cc1`, for which the half-maximal activity concentration (AC50) was 7.08 µM (active). Same read-out and setting: next, `O=C(O)c1ccc2c3c1cccc3c(=O)n1c3ccccc3nc21`: 3.98 µM (active); `O=C(Oc1ccccc1)N1CCC2(CC1)CCN(c1ccncc1)CC2`: “inactive”; `NC/C=C\C(=O)O`: “inactive”. On to `CCOC(=O)CC1C(=O)NCCN1S(=O)(=O)c1ccc(Cl)c(Cl)c1` (configuration not stated), for which the concentration at half-maximal activity (AC50) was 11.2 µM (active). On to `C[C@H]1O[C@@H](CC(=O)O)Cc2c1c(O)c1c(O)cc(-c3cc(=O)c4c(=O)c5c(c(=O)c=4c3=O)C[C@H](CC(=O)O)O[C@@H]5C)c(O)c1c2O`, for which the activity, negative = inhibition was -5.68% [at 11.4 µM] (inactive). In the case of `CC1(C)N=C(N)N=C(N)N1CCCCc1ccccc1`, the activity, negative = inhibition is 24% [at 11.4 µM] (inactive). For `FC(F)(F)c1ccccc1-c1nccc(NCc2cccs2)n1`, the concentration at half-maximal activity (AC50) is 2 µM (active). Still for that read-out and setting: as for `COC(=O)N/N=C\C=C\c1ccc2c(c1)OCO2`, the entry is “inactive”; as for `COc1ccccc1-c1cc(-n2ccnc2)ncn1`, 2 µM (active).

Consider `COc1ccc(O[C@H]2C=C[C@@H](c3ccccc3)O[C@@H]2CO/N=C(\C)CCN2CCc3nc(-c4ccccc4)c(-c4ccccc4)cc3C2)cc1`, for which the half-maximal activity concentration (AC50) was 0.251 µM (active). On the same count and under the same terms, next, `CCN(CC)CCOc1ccc(/C(=C(\Cl)c2ccccc2)c2ccccc2)cc1`: “inactive”. Still for that read-out and setting: as for `CCNc1ncc2nc(-c3ccc(Cl)cc3)c(=O)n(C[C@H]3CCCO3)c2n1`, the entry is “inactive”.

For `CN(C)c1ccc(-c2cncnc2NCc2cccnc2)cc1`, the AC50 was 0.0316 µM (active).

As to `O=C1CC(=Nc2ccccc2)NN1c1ccccc1`, the AC50 was 5.62 µM (active). On the same count and under the same terms, next, `CN(C)C(=O)c1ccc(-c2nc(Nc3ccccc3)c3ccccc3n2)cc1`: 15.8 µM (active); `Cc1nc2c(C(=O)N3CCOCC3)cnn2c(C)c1Cc1ccc(Cl)cc1`: 2.24 µM (active); `CCOC(=O)c1c(NC(=O)/C=C/c2ccc3c(c2)OCO3)sc(C)c1C`: “inactive”. Take `O=C(Oc1ccccc1N1C(=O)C2CCCCC2C1=O)c1ccccc1` (configuration not stated): the AC50 is 25.1 µM (active).
